# Sampled rows, rich in hits. Any-hit rate of the full collection: about 28%.
# CYP2C19 inh: human CYP2C19 inhibition. P33261. inhibition, % at 5 µM. AID 778. CYP2C19 Supersomes, luciferin-H EGE luminescence, 30 min. 21% of 96,000 active;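 active means CYP2C19 inhibition above a set limit at 5 µM in the primary screen, cut at about 50% in these data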;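 further: plate controls were negative control wells for no effect and 2.5 mM tranylcypromine positive control for full effect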
# Target sequence (P33261 whole entry, looked up): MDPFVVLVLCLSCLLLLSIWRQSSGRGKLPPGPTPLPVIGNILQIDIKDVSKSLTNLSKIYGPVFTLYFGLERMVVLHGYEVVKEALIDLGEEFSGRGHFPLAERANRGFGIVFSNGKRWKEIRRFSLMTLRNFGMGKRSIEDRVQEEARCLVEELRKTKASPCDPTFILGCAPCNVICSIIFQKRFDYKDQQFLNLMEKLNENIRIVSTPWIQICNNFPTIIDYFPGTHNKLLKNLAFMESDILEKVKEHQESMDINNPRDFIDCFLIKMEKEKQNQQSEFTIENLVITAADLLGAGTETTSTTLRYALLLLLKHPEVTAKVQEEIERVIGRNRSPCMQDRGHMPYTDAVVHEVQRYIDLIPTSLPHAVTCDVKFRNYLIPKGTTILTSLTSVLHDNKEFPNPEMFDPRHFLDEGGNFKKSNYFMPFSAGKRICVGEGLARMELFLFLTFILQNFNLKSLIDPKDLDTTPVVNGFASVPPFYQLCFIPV
# PTK2B oligo ant: blocks oligomerization of human Pyk2 in cells | Q14289 | Q293 cells, Pyk2 FERM NanoBiT luminescence; active compounds read low | z-score (the deposit names both 25 µM and 10 µM) | 0.83% of 99,000 active | AID 1347419;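 active means Z-score of -3 or lower, scaled per plate to the spread of control and sample wells; inactive means z-score above -3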;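 further: negative z-score means lost luminescence so less FERM oligomerization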
# CYP2C19 activ: cytochrome P450 2C19 (human) activation; P33261; recombinant CYP2C19, luciferin-H EGE luminescence; active compounds read high; 0 = fully inhibited enzyme, 1 = untreated enzyme; activation factor at 5 µM; 96,000 tested, under 10 active; AID 1025;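 active means activation factor of at least 2 at 5 µM in the primary screen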;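 further: 0 = wells with 2.5 mM tranylcypromine and 1 = vehicle-only wells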
# CYP2C9 inh: human CYP2C9 inhibition | P11712 | CYP2C9 Supersomes, luciferin-H conversion, luminescence | inhibition, % at 5 µM | 20% of 96,000 active | AID 777;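 active means blocking of liver enzyme CYP2C9 beyond about 50% at 5 µM, limit read from the data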
# CYP2C9 act: increases human cytochrome P450 2C9 activity. P11712. recombinant CYP2C9, luciferin-H conversion, luminescence; active compounds read high; factor 1 = untreated enzyme, 0 = blocked. activation factor at 5 µM. 1.4% of 96,000 active. AID 1024;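 active means activation factor of 2 or more for CYP2C9 at a 5 µM dose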;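 further: 0 = sulfaphenazole-blocked wells and 1 = vehicle-only wells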
# * = called active by the depositor; . = no result given.
SMILES,CYP2C19 inh,PTK2B oligo ant,CYP2C19 activ,CYP2C9 inh,CYP2C9 act
Cc1cc(NC(=O)CN2CCN(c3ccc(O)cc3)CC2)no1,-1,-0.49,1,-3,1
CC(=O)c1cc2c(cc1NC(=O)CSc1nc3ccccc3o1)OCO2,-5,-0.98,1,-9,1.1
C=CCSC1=C(C#N)C(c2ccccc2)CC(=O)N1 (stereo not drawn),80*,0.04,0.2,65*,0.3
Cc1nn(CC(O)Cn2c3c(c4ccccc42)CCN(C)C3=O)c(C)c1Br (stereo not drawn),91*,0.06,0.1,81*,0.2
CCCCNC(=O)CSc1nc2cc(OC)c(OC)cc2c(=O)n1Cc1ccc(OC)cc1,34,0.59,0.7,68*,0.3
CSc1nc(Cc2ccc(Cl)cc2)nc2ccccc12,-6,-0.51,1.1,-6,1.1
CC(=O)Nc1ccc(S(=O)(=O)N2CCN(c3ccc(C)c(Cl)c3)CC2)cc1,37,.,0.6,53*,0.5
CC1(C)Cc2ccccc2-c2nnc(SCC(=O)Nc3ccc4c(c3)OCO4)n21,5,-2.4,1,0,1
O=c1c2cnn(-c3ccccc3)c2ncn1Cc1ccco1,27,0.07,0.7,50*,0.5
O=C(CC1Oc2ccccc2NC1=O)NC1CC1 (stereo not drawn),14,.,0.9,-24,1.2
COc1ccc(Cl)c(Cn2c(NCCCO)nc3c2c(=O)n(C)c(=O)n3C)c1,2,-0.23,1,7,0.9
CN(C)S(=O)(=O)N1CCN(C(=O)N(c2ccccc2)c2ccccc2)CC1,13,-0.25,0.9,33,0.7
Fc1ccc(N2CCN(c3nc(-c4ccco4)cc(C(F)(F)F)n3)CC2)cc1,54*,-0.78,0.5,49,0.5
CCCCc1nn(-c2cc(Cl)ccc2OC)c2c1C(=O)CC(C)(C)C2,44,.,0.6,56*,0.4
C=CCNC(=O)NS(=O)(=O)c1ccc(C)cc1,6,0.07,0.9,0,1
CCOC(=O)/C(C(=O)Nc1ccccc1Br)=C1/NC(C)(C)Cc2ccccc21,.,0.45,.,.,.
COC(=O)c1ccccc1NC(=O)C1CCCN(S(=O)(=O)c2ccccc2)C1 (stereo not drawn),43,-1.4,0.6,33,0.7
C=CCOC(=O)C1=C(C)Nc2nc3ccccc3n2C1c1ccncc1 (stereo not drawn),62*,-1.9,0.4,58*,0.4
COc1cc(C(=O)Nc2sc3c(c2C#N)CCN(C(C)=O)C3)cc(OC)c1OC,1,.,1,42,0.6
COc1ccc(NCCNc2ccc(OC)cc2)cc1,56*,0.49,0.4,12,0.9
COc1ccc(S(=O)(=O)Nc2cc3c(C(C)=O)c(C)oc3c3ccccc23)cc1,93*,0.37,0.1,84*,0.2
COc1ccc2c(c1)c(CC(=O)Nc1ccc(C)cc1)c(C)n2C(=O)c1ccc(Cl)cc1,69*,-0.75,0.3,89*,0.1
O=C(c1ccc(S(=O)(=O)N2CCCCC2)cc1)N1CCN(Cc2ccc3c(c2)OCO3)CC1,19,0.94,0.8,25,0.7
CC1C(=O)CC(c2ccccc2)NC1c1ccccc1 (stereo not drawn),82*,0.7,0.2,33,0.7
O=C(CSc1nc2ccccc2c(=O)n1CCCC(=O)N1CCCC1)NCc1ccco1,65*,-0.32,0.4,43,0.6
SMILES,CYP2C19 inh,PTK2B oligo ant,CYP2C19 activ,CYP2C9 inh,CYP2C9 act
Cc1ccc(-c2nc3ccccc3c(C(=O)NCc3cccs3)c2C)cc1,87*,-2.3,0.1,95*,0.1
COCCNC(=O)C1CC(=O)N(C2CCCC2)C1 (stereo not drawn),-16,0.46,1.2,0,1
CCN=C1SC(CC(=O)Nc2ccc(C(F)(F)F)cc2)C(=O)N1CC (stereo not drawn),65*,-0.53,0.4,17,0.8
CCN(CC)CCNC(=O)Cc1c(C(=O)O)n(C)c2ccccc12,-12,0.91,1.1,-11,1.1
Cc1cccc(C)c1NC(=O)N1CCC(N2CCCCC2)CC1,-8,1.1,1.1,-5,1
COc1cc(-n2ccnc2SC)c(Cl)cc1Cl,54*,0.11,0.5,4,1
Cc1ccc([C@@H]2C3COCC=C3C(C#N)=C(N)C2(C#N)C#N)o1 (stereo partly drawn),69*,0.84,0.3,49,0.5
Clc1ccc(CN2CCCCCCC2)cc1Cl,85*,1.7,0.2,-6,1.1
C=C(C)CSc1nc2nc(C)cc(C)n2n1,36,0.13,0.6,15,0.8
O=C(CNC(=O)c1cnccn1)Nc1ccc(F)c(F)c1F,46,-0.9,0.5,6,0.9

# Compound activity deposited in PubChem by Sanford-Burnham Center for Chemical Genomics.
